Assay [1] deals with Retinoic acid receptor RXR-alpha (Homo sapiens) (UniProt P19793). In words: ATG_RXRa_TRANS: Attagene TRANS-FACTORIAL HepG2 Assay for human Retinoid X Receptor alpha (RXRa) (AID 2283012; active = hit-call score of the fitted dose curve at least 0.9, where 1 is the maximum). The essentials:
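Chimeric NR-GAL4 trans-activation in HepG2, 24 h treatment; reporter transcripts quantified by fluorescence on capillary electrophoresis, analysed for upward change from DMSO.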

Assay [2] addresses human Retinoid X Receptor beta (RXRb), RXRB (gene 6257) (UniProt P28702). In words: ATG_RXRb_TRANS: Attagene TRANS-FACTORIAL HepG2 Assay for human Retinoid X Receptor beta (RXRb) (AID 2283013; active = hit-call score of the fitted dose curve at least 0.9, where 1 is the maximum). Put shortly:
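After a 24 h incubation with test chemical, transfected HepG2 cells carrying NR-Gal4 fusions and GAL4-UAS reporter transcription units yield RNA whose reporter cDNA is FAM-labelled, HpaI-cut and sized by capillary electrophoresis; increases over DMSO are scored.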

Assay [3] concerns the target human Thyroid Receptor alpha (THRa1), THRA (gene 7067) (UniProt P10827). Put plainly: ATG_THRa1_TRANS: Attagene TRANS-FACTORIAL HepG2 Assay for human Thyroid Receptor alpha (THRa1) (AID 2283014; active = hit-call score of the fitted dose curve at least 0.9, where 1 is the maximum). The essentials:
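HepG2 cells transiently transfected with chimeric NR-Gal4 and GAL4-UAS reporter units, dosed 24 h. Reporter mRNA quantified by RT-PCR, fluorescent labeling, HpaI digestion and capillary electrophoresis; gain-of-signal fit versus DMSO.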

Read-out in assay [4]: E-selectin (Homo sapiens) (UniProt P16581)
In words: BSK_3C_Eselectin: BioMAP Diversity Plus: 3C Assay for Eselectin Biomarker Activity (AID 2283015).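 For outcome: cell surface E-selectin protein quantified by ELISA 24 h after dosing.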 The settings on record: primary human endothelial cells (HUVEC); actives raise or lower the signal. Put shortly: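 Primary human umbilical vein endothelial cells (3C system), read 24 h after compound addition; E-selectin measured by ELISA. Bidirectional curve fitting against DMSO baseline; cytotoxicity by parallel SRB total-protein staining.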

Read-out in assay [5]: Interleukin-1 alpha (IL1a), IL1A (gene 3552)
In words: BSK_BE3C_IL1a: BioMAP Diversity Plus: BE3C Assay for Interleukin-1 alpha (IL1a) Biomarker Activity (AID 2283016). The settings on record: primary human bronchial epithelial cells; actives raise or lower the signal. The essentials: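 Measured in human lung primary bronchial epithelial cells: IL-1a by ELISA at 24 h after dosing, with bidirectional fitting against DMSO.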

Read-out in assay [6]: Monocyte Chemoattractant Protein-1 (MCP1), CCL2 (gene 6347)
Put plainly: BSK_3C_MCP1: BioMAP Diversity Plus: 3C Assay for Monocyte Chemoattractant Protein-1 (MCP1) Biomarker Activity (AID 2283017). To be noted: primary human endothelial cells (HUVEC); actives raise or lower the signal. Put shortly:
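Human umbilical vein endothelial cells (3C system) exposed to chemicals for 24 h; MCP-1 quantified by ELISA against the DMSO baseline with bidirectional fitting, and parallel SRB staining used to assess cytotoxicity.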

Read-out in assay [7]: Monocyte Chemoattractant Protein-1 (MCP1), CCL2 (gene 6347)
Put plainly: BSK_4H_MCP1: BioMAP Diversity Plus: 4H Assay for Monocyte Chemoattractant Protein-1 (MCP1) Biomarker Activity (AID 2283018). The settings on record: primary human endothelial cells (HUVEC); actives raise or lower the signal. The essentials: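 Primary human umbilical vein endothelium is exposed to chemical for 24 h before MCP-1 is assayed by ELISA. Concentration-response fitted bidirectionally relative to DMSO.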

Read-out in assay [8]: Human Leukocyte Antigen - DR isotype (HLADR), HLA-DRA (gene 3122)
Put plainly: BSK_3C_HLADR: BioMAP Diversity Plus: 3C Assay for Human Leukocyte Antigen - DR isotype (HLADR) Biomarker Activity (AID 2283019).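 For outcome: ELISA of cell-surface HLA-DR on HUVEC 24 h after dosing.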 The settings on record: primary human endothelial cells (HUVEC); actives raise or lower the signal. The essentials:
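HUVEC monoculture, HLA-DR measured by ELISA 24 h after chemical dosing. Fitted bidirectionally against DMSO baseline; parallel SRB staining assessed cytotoxicity, with 3C proliferation read by SRB at 48 h.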

Read-out in assay [9]: Interleukin-8 (IL8), CXCL8 (gene 3576)
Put plainly: BSK_3C_IL8: BioMAP Diversity Plus: 3C Assay for Interleukin-8 (IL8) Biomarker Activity (AID 2283020). The settings on record: primary human endothelial cells (HUVEC); actives raise or lower the signal. Put shortly: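 Using DMSO-treated wells as the baseline, bidirectional curve fitting was applied to ELISA-measured IL-8 from human umbilical vein endothelial cultures sampled 24 h after compound addition.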

Read-out in assay [10]: Monokine induced gamma interferon (MIG), CXCL9 (gene 4283)
Put plainly: BSK_3C_MIG: BioMAP Diversity Plus: 3C Assay for Monokine induced gamma interferon (MIG) Biomarker Activity (AID 2283021).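 For AC50: MIG protein level measured by immunoassay in the treated endothelial cultures.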 The settings on record: primary human endothelial cells (HUVEC); actives raise or lower the signal. The essentials: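 ELISA-measured MIG in dosed HUVEC 3C cultures at 24 h, analysed by bidirectional fitting with DMSO defining baseline activity.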

Structures are written as SMILES. Where “and” joins values, the source holds several entries; their conditions need not be identical. Equal entries are not always repeated. Inconclusive results are not listed. The source holds several records for some structures; these can differ, active in one and inactive in another. Calls of active or inactive are those of the source. Rule for the calls, unless noted: active = hit-call score of the fitted dose curve at least 0.9, where 1 is the maximum; inactive = score below 0.9.

Sequence of human Retinoid X Receptor beta (RXRb), RXRB (gene 6257) (P28702 whole entry, looked up, the tested form may be a part): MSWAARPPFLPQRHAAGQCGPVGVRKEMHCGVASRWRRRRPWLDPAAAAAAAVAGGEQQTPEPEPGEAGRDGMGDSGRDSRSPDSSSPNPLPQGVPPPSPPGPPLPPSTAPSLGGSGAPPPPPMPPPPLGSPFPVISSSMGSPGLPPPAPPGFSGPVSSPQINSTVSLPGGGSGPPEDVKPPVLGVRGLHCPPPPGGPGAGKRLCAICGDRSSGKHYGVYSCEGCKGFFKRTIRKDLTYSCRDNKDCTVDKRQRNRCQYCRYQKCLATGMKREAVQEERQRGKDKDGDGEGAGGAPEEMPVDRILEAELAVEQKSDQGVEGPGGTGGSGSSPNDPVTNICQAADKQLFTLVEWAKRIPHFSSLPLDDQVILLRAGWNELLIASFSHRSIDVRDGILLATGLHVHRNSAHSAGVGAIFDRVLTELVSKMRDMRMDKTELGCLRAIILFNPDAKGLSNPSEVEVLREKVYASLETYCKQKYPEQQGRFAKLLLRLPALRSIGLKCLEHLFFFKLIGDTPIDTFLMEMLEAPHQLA
Sequence of E-selectin (Homo sapiens) (P16581 whole entry, looked up): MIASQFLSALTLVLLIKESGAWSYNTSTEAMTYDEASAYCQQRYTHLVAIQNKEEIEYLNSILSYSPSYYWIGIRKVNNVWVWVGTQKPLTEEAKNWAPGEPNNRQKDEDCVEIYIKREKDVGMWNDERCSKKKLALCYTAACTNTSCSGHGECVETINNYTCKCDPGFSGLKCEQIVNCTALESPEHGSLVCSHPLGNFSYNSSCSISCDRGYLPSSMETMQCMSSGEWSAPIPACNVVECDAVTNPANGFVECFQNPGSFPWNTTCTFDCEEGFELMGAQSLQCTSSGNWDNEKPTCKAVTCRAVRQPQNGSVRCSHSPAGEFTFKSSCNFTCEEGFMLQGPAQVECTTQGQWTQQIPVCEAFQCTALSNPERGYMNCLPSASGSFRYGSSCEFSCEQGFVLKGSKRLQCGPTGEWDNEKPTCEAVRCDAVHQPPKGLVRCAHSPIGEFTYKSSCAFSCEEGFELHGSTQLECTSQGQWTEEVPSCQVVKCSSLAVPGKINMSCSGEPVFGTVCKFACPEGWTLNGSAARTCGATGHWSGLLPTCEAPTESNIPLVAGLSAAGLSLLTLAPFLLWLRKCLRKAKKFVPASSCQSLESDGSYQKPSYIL
Sequence of Retinoic acid receptor RXR-alpha (Homo sapiens) (P19793 whole entry, looked up, the tested form may be a part): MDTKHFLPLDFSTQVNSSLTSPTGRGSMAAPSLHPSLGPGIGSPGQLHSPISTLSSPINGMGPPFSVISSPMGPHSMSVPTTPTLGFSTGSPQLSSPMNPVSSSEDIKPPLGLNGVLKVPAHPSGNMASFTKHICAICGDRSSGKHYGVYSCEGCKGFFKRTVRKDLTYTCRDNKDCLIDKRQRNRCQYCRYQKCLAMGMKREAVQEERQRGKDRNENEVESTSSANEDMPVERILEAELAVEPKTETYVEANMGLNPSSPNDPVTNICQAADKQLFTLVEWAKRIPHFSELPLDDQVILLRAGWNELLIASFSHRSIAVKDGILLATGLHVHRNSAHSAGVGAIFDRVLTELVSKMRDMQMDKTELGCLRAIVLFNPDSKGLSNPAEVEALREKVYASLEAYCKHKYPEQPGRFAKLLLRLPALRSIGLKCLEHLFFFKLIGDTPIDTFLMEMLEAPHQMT
Sequence of human Thyroid Receptor alpha (THRa1), THRA (gene 7067) (P10827 whole entry, looked up, the tested form may be a part): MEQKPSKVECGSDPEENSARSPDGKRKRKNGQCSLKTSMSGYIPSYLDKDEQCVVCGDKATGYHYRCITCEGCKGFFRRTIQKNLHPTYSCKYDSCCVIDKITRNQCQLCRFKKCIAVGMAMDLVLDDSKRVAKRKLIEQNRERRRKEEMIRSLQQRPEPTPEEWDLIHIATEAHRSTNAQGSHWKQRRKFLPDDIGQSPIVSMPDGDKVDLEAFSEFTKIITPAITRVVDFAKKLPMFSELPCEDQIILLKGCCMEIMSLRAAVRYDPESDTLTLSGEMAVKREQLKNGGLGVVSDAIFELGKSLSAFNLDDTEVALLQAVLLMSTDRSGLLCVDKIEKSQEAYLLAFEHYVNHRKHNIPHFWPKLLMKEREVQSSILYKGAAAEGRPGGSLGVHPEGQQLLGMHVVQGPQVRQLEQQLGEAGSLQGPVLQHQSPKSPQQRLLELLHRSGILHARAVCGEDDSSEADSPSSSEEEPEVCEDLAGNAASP

As for `c1ccc2cc3c(ccc4ccccc43)cc2c1`, the call in assay [1], in [2], in [3], in [4], in [5] and in [6] was inactive. The result in assay [7], in [8], in [9] and in assay [10] was inactive.

Turning to `O=C(O)Cc1cc(I)c(Oc2cc(I)c(O)c(I)c2)c(I)c1`, the AC50 in [1] was 10.3 µM (active); in assay [2] it was 2.55 µM (active) and 17.6 µM (active); in assay [3], 7.41 nM (active) and 21.4 nM (active); in assay [5], 8.95 µM (active); in [6] it was 25.4 µM (active); in assay [7], 19.9 µM (active). For the same molecule, the AC50 in [8] is 26.2 µM (active); in [9] it was 22.4 µM (active). Further, the outcome in assay [1], in assay [4] and in [10] was inactive.

As to `CC(=O)CC(C)(C)O`, the molecule was classed as inactive in assay [1], in assay [2], in assay [3], in assay [4], in assay [5] and in [6]. For the same molecule, the result in assay [7], in [8], in assay [9] and in [10] was inactive.

With `CCC(=C(c1ccc(O)cc1)c1ccc(OCCN(C)C)cc1)c1ccccc1`, the molecule was classed as inactive in [1], in [2] and in assay [3]. Further, the AC50 was 11.1 µM (active) in assay [4]; 9.53 µM (active) in assay [5]; 8.6 µM (active) in assay [6]; 12.5 µM (active) in [7]; 8.28 µM (active) in [8]; 9.28 µM (active) in assay [9]. Further, the AC50 in [10] was 11.1 µM (active).

Take `CCCCCCCCCCCCCCCS(=O)(=O)Oc1ccccc1`: the call in assay [1], in [2], in assay [3], in assay [4], in assay [5] and in [6] was inactive. Moreover, the result in assay [7], in assay [8], in assay [9] and in assay [10] was inactive.

On to `CC(C)(C)c1ccc(O)c(C(C)(C)C)c1`, for which the AC50 in [1] is 7.27 µM (active); in assay [2], 3.2 µM (active); in [3], 11.1 µM (active); in assay [4] it was 10.3 µM (active); in assay [5] it was 33.7 µM (active); in [6], 11.7 µM (active). Also, the concentration at half-maximal activity (AC50) is 10 µM (active) in assay [7], 8.06 µM (active) in assay [8], 12.9 µM (active) in [9] and 14.7 µM (active) in [10].

As for `CC[C@H](c1ccc(O)cc1)[C@@H](CC)c1ccc(O)cc1`, the molecule was called inactive in [1] and in [3]. In addition, the half-maximal activity concentration (AC50) in assay [2] is 3.79 µM (active) [middle of 4 runs]; in [4] it was 34.8 µM (active); in assay [5], 24.3 µM (active); in assay [6], 32.1 µM (active); in assay [7] it was 20 µM (active); in assay [8], 20.9 µM (active). Further, the AC50 is 33.6 µM (active) in [9] and 37.4 µM (active) in assay [10].

Consider `CCN(CC)CCNc1ccc(CNC=O)c2sc3ccc(OC)cc3c(=O)c12`, for which the AC50 in assay [1] is 1.85 µM (active); in assay [2], 0.45 µM (active); in assay [4], 27.3 µM (active); in [5], 29.3 µM (active); in assay [6] it was 19.4 µM (active); in [7], 20 µM (active). Also, the AC50 was 13.4 µM (active) in assay [8] and 16.4 µM (active) in assay [9]. Moreover, the molecule was classed as inactive in [3].

On to `OC1CCC(C2CCCCC2)CC1` (configuration not stated), for which the call in assay [1], in assay [2], in assay [3], in assay [4], in assay [5] and in [6] was inactive. The outcome in assay [7], in assay [8], in [9] and in assay [10] was inactive.

As for `Nc1cccc2c(N)cccc12`, the call in assay [1], in [2], in [3], in assay [4], in [5] and in assay [6] was inactive. Moreover, the result in [7], in assay [8], in assay [9] and in [10] was inactive.

For the molecule `CCCCCCCC(=O)O`, the molecule was classed as inactive in [1], in assay [2], in assay [3], in [4], in [5] and in assay [6]. Besides, the outcome in assay [7], in assay [8], in assay [9] and in assay [10] was inactive.

Take `c1ccc2c(c1)ccc1ccccc12`: the molecule was called inactive in assay [1], in assay [3], in assay [4], in assay [5], in assay [6] and in assay [7]. Also, the result in assay [8], in assay [9] and in assay [10] was inactive. For the same molecule, the AC50 in [2] is 44.9 µM (active).

With `CC(C)(C)c1cccc(C(C)(C)C)c1O`, the half-maximal activity concentration (AC50) was 68.8 µM (active) in [1] and 33.5 µM (active) in assay [2]. In addition, the call in assay [3], in assay [4], in [5], in assay [6], in assay [7] and in assay [8] was inactive. The outcome in assay [9] and in [10] was inactive.

With `CCCCCCCCCCCCCC[N+](C)(C)C`, the molecule was classed as inactive in assay [1], in assay [2] and in assay [3]. Moreover, the half-maximal activity concentration (AC50) in assay [3] is 26.7 µM (active); in assay [4] it was 8.8 µM (active); in assay [5], 3.83 µM (active); in [6], 2.17 µM (active); in [7], 1.69 µM (active); in assay [8], 2.1 µM (active). In addition, the AC50 was 6.77 µM (active) in assay [9] and 8.96 µM (active) in assay [10].

For `ClC1=C(Cl)C(Cl)(Cl)C(Cl)=C1Cl`, the call in assay [1], in assay [2] and in [3] was inactive. Besides, the AC50 in [2] was 17.5 µM (active); in assay [4], 7.17 µM (active); in assay [5], 8.21 µM (active); in assay [6], 7.92 µM (active); in [7], 7.06 µM (active); in [8] it was 4.6 µM (active). Besides, the AC50 in assay [9] was 9.46 µM (active); in assay [10], 10.5 µM (active).

Source of the values: PubChem BioAssay (EPA / NIEHS).
